Results filed as inconclusive are left out. Active and inactive are the calls of the source. Rule for the calls, unless noted: active = hit-call score of the fitted dose curve at least 0.9, where 1 is the maximum; inactive = score below 0.9.

Nuclear receptor subfamily 4 group A member 2 (Homo sapiens), sequence (P43354 whole entry, looked up, the tested form may be a part): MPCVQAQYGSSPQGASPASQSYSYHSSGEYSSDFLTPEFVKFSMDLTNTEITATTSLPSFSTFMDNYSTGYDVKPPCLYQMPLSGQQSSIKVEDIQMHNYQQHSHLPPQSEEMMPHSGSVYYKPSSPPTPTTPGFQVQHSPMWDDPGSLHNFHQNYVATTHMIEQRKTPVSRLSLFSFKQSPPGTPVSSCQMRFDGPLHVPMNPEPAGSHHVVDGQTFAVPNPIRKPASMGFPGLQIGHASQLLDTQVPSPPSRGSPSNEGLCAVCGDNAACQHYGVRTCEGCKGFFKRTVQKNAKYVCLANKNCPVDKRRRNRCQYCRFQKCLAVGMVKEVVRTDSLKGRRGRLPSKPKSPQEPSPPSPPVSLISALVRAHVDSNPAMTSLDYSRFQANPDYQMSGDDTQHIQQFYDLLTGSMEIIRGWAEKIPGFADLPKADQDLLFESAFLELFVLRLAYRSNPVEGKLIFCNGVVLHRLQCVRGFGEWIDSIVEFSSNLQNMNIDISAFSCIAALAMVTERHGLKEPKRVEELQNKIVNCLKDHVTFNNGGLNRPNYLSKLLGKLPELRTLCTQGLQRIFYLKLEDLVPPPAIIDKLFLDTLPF

The first assay has as its target Nuclear receptor subfamily 4 group A member 2 (Homo sapiens) (UniProt P43354). Put plainly: ATG_NURR1_TRANS: Attagene TRANS-FACTORIAL HepG2 Assay for human Nuclear Receptor Related Protein 1 (NURR1) (AID 2282985; active = hit-call score of the fitted dose curve at least 0.9, where 1 is the maximum). The note with it: HepG2 Attagene TRANS reporter, mRNA readout. In short, it runs like this:
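Reporter transcript induction, measured by RT-PCR with fluorescent labelling, HpaI digestion and capillary electrophoresis, after 24 hr dosing of human HepG2 cells transiently expressing an exogenous NR-Gal4 fusion with GAL4-UAS-driven reporters; DMSO as baseline.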
On to `CC(C)OC(=O)COc1ccc(Cl)cc1Cl`, for which the compound was classed as inactive.

As to `CCN(CCO)S(=O)(=O)C(F)(F)C(F)(F)C(F)(F)C(F)(F)C(F)(F)C(F)(F)C(F)(F)C(F)(F)F`, the compound was classed as inactive.

Regarding `CCn1c2ccccc2c2ccccc21`, the outcome was inactive.

With `O=C=NCc1cccc(CN=C=O)c1`, the call was inactive.

In the case of `CC(C)(C)c1cc(CCC(=O)OCC(COC(=O)CCc2cc(C(C)(C)C)c(O)c(C(C)(C)C)c2)(COC(=O)CCc2cc(C(C)(C)C)c(O)c(C(C)(C)C)c2)COC(=O)CCc2cc(C(C)(C)C)c(O)c(C(C)(C)C)c2)cc(C(C)(C)C)c1O`, the compound was called inactive.

For `CC(C)Nc1ccc(NC(C)C)c2c1C(=O)c1ccccc1C2=O`, the compound was called inactive.

As to `C#CC(O)CCC` (stereo not drawn), the result was inactive.

Turning to `CC(O)C#CC(C)O` (stereo not drawn), the outcome was inactive.

On to `O=C1C=CC(=O)N1c1ccccc1`, for which the result was inactive.

With `Cc1ccc(S(=O)(=O)C(I)I)cc1`, the call was inactive.

Take `NC(O)(C(F)(F)F)C(F)(F)F`: the compound was classed as inactive.

Broadly, the AC50 is the concentration at which the activity in the assay is half-maximal. Consider `O=C(Cl)C(F)(F)C(F)(F)C(F)(F)C(F)(F)C(F)(F)C(F)(F)C(F)(F)F`, for which the AC50 was 38.9 µM (active).

As for `CCCCOC(=O)[C@H](C)O`, the compound was classed as inactive.

`O=C(F)C1(F)C(F)(F)C(F)(F)C(F)(F)C(F)(F)C1(F)F`: the call was inactive.

`CC1=CCC(=O)O1`: the compound was called inactive.

Consider `CC1=CC2C3C=CC(C3)C2C1C` (stereo not drawn), for which the compound was called inactive.

As to `OCC(F)(F)C(F)(F)C(F)(F)CO`, the outcome was inactive.

Consider `O=C1c2c(O)ccc(Nc3ccc(CCO)cc3)c2C(=O)c2c([N+](=O)[O-])ccc(O)c21`, for which the AC50 is 30.4 µM (active).

As to `O=C(O)C(F)(F)OC(F)(F)C(F)(F)OC(F)(F)C(F)(F)OC(F)(F)F`, the compound was called inactive.

In the case of `N#Cc1ccccc1O`, the call was inactive.

On to `O=C(c1ccccc1)c1ccc(Cl)cc1`, for which the call was inactive.

On to `CC(C)(C)C(=O)C1C(=O)c2ccccc2C1=O`, for which the compound was called inactive.

For `O=S(=O)(Cl)C(F)(F)C(F)(F)C(F)(F)C(F)(F)C(F)(F)C(F)(F)C(F)(F)C(F)(F)F`, the call was inactive.

Consider `Brc1ccccn1`, for which the outcome was inactive.

With `COC(F)(C(F)F)C(F)(F)F` (stereo not drawn), the compound was classed as inactive.

Another assay deals with Transcriptional activator Myb (Homo sapiens) (UniProt P10242). In words: ATG_Myb_CIS: Attagene CIS-FACTORIAL HepG2 Assay for human Myeloblastosis (Myb) Proto-Oncogene Transcription Factor (AID 2282986). The note with it: HepG2 Attagene CIS-FACTORIAL Myb reporter transcription; actives raise or lower the signal. In short, it runs like this: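 Endogenous transcription factor activity at a Myb-responsive cis element is reported in human liver HepG2 cells after 24 h chemical treatment. Reporter mRNA is detected by RT-PCR and capillary electrophoresis fluorescence, with DMSO as baseline.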
Transcriptional activator Myb (Homo sapiens), sequence (P10242 whole entry, looked up): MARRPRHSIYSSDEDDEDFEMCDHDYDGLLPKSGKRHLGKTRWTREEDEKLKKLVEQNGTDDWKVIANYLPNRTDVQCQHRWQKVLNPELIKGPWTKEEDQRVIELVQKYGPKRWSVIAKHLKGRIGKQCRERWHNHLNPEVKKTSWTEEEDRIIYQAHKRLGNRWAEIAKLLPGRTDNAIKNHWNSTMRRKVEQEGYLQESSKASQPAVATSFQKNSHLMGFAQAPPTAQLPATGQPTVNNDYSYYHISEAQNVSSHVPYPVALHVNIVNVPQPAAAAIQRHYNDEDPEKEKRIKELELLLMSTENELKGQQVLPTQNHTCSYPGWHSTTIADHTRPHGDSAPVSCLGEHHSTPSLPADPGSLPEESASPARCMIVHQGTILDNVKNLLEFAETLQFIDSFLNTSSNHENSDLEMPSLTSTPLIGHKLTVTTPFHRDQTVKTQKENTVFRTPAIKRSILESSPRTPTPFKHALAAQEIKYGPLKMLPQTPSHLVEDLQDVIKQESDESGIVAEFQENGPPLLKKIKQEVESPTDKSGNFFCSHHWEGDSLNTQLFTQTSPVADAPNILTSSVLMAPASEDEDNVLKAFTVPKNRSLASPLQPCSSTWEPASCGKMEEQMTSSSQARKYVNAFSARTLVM
Regarding `NC(=O)C(F)(F)C(F)(F)C(F)(F)C(F)(F)C(N)=O`, the compound was called inactive.

`CC(C)OC(=O)COc1ccc(Cl)cc1Cl`: the outcome was inactive.

For `CCN(CCO)S(=O)(=O)C(F)(F)C(F)(F)C(F)(F)C(F)(F)C(F)(F)C(F)(F)C(F)(F)C(F)(F)F`, the compound was classed as inactive.

Regarding `CN(N=O)C(=O)N[C@@H]1[C@@H](O)[C@H](O)[C@@H](CO)O[C@@H]1O`, the call was inactive.

For the compound `CCn1c2ccccc2c2ccccc21`, the compound was classed as inactive.

In the case of `O=C=NCc1cccc(CN=C=O)c1`, the compound was classed as inactive.

As to `CC(C)(C)c1cc(CCC(=O)OCC(COC(=O)CCc2cc(C(C)(C)C)c(O)c(C(C)(C)C)c2)(COC(=O)CCc2cc(C(C)(C)C)c(O)c(C(C)(C)C)c2)COC(=O)CCc2cc(C(C)(C)C)c(O)c(C(C)(C)C)c2)cc(C(C)(C)C)c1O`, the call was inactive.

Consider `O=C1OC(=O)c2ccc3c4c(ccc1c24)C(=O)OC3=O`, for which the call was inactive.

As to `OCCCCC(F)(F)C(F)(F)C(F)(F)C(F)(F)F`, the compound was called inactive.

Regarding `CCCCCCCCCc1ccc(OCCO)cc1`, the AC50 was 17.6 µM (active).

In the case of `CC(C)Nc1ccc(NC(C)C)c2c1C(=O)c1ccccc1C2=O`, the result was inactive.

Take `C#CC(O)CCC` (stereo not drawn): the compound was called inactive.

With `N#CCCOCCC#N`, the compound was classed as inactive.

As to `O=C(O)C(F)(F)C(F)(F)C(F)(F)C(=O)O`, the compound was called inactive.

In the case of `O=C=Nc1cccc2c(N=C=O)cccc12`, the outcome was inactive.

In the case of `CC(O)C#CC(C)O` (stereo not drawn), the call was inactive.

For the compound `O=C1C=CC(=O)N1c1ccccc1`, the outcome was inactive.

On to `Cc1ccc(S(=O)(=O)C(I)I)cc1`, for which the concentration at half-maximal activity (AC50) was 17.4 µM (active).

Take `NC(=O)C(F)(F)C(F)(F)C(F)(F)C(F)F`: the compound was classed as inactive.

For the compound `NC(O)(C(F)(F)F)C(F)(F)F`, the outcome was inactive.

For `O=C(Cl)C(F)(F)C(F)(F)C(F)(F)C(F)(F)C(F)(F)C(F)(F)C(F)(F)F`, the call was inactive.

As for `CCCCOC(=O)[C@H](C)O`, the compound was classed as inactive.

Regarding `NCC(F)(F)C(F)(F)C(F)(F)C(F)(F)C(F)(F)C(F)(F)F`, the compound was called inactive.

Turning to `O=C(F)C1(F)C(F)(F)C(F)(F)C(F)(F)C(F)(F)C1(F)F`, the call was inactive.

As for `Nc1cccnc1N`, the call was inactive.

With `CC1=CCC(=O)O1`, the compound was called inactive.

With `CC1=CC2C3C=CC(C3)C2C1C` (stereo not drawn), the result was inactive.

Take `OCC(F)(F)C(F)(F)C(F)(F)CO`: the result was inactive.

In the case of `O=C1c2c(O)ccc(Nc3ccc(CCO)cc3)c2C(=O)c2c([N+](=O)[O-])ccc(O)c21`, the outcome was inactive.

`O=C(O)C(F)(F)OC(F)(F)C(F)(F)OC(F)(F)C(F)(F)OC(F)(F)F`: the compound was called inactive.

Consider `N#Cc1ccccc1O`, for which the outcome was inactive.

Consider `O=C(c1ccccc1)c1ccc(Cl)cc1`, for which the call was inactive.

On to `CCN(CC)c1ccc(C=O)cc1`, for which the outcome was inactive.

Consider `CC(C)(C)C(=O)C1C(=O)c2ccccc2C1=O`, for which the compound was classed as inactive.

Consider `O=S(=O)(Cl)C(F)(F)C(F)(F)C(F)(F)C(F)(F)C(F)(F)C(F)(F)C(F)(F)C(F)(F)F`, for which the call was inactive.

In the case of `Brc1ccccn1`, the outcome was inactive.

Take `COC(F)(C(F)F)C(F)(F)F` (stereo not drawn): the result was inactive.

Consider `COCCC(=O)OC`, for which the compound was classed as inactive.

(Values after PubChem BioAssay (EPA / NIEHS).)
